aSyn UTR act – Activators working through SNCA 5'UTR binding (MLPCN). alpha-synuclein 5'UTR reporter, activators screen. activity score, % (tested at 7.5 µM), hits read low. AID 1814. 300,000 compounds, 7.1% hits; in the data active = activity score below about -60%
* hit, by the source's call. The list is a sample of the results.

SMILES	aSyn UTR act
N/C(=N\OC(=O)CSc1ccccc1)c1ccncc1	-90.7*
Cc1ccc(-c2nc(CS(=O)(=O)CC(=O)NC3CCC(C)CC3)c(C)o2)cc1 (stereo unspecified)	-101.7*
O=C(N/N=C\c1c(O)ccc2ccccc12)c1ccc(S(=O)(=O)N2CCCCC2)cc1	114.4
CC1CCc2sc(C(=O)Nc3ccc(C(N)=O)cc3)cc2C1 (stereo unspecified)	-119.4*
Cc1nn2c(N)c(-c3ccccc3)cnc2c1-c1ccc(Cl)cc1	-193.5*
O=C(N/N=C/C(Cl)=C/c1ccccc1)c1ccco1	-157.9*
O=C(CSc1nc2ccccc2o1)Nc1nc(-c2ccccc2)cs1	-111.3*
CCCCn1c(=O)[nH]c(=O)c2c1nc(Cn1ncc(Cl)c(Cl)c1=O)n2CCC	-106.0*
Fc1ccccc1COc1ccc(C(=S)N2CCCC2)cc1	-95.7*
Cc1cccc(N/N=C/c2ccncc2)c1	-108.7*
O=C1C2=C(c3ccccc31)[N+](=O)[C@@H]1CCCC[C@@H]1N2[O-]	-94.3*
CSc1ccccc1-c1nnc(-c2ccc(Cl)c(Cl)c2)o1	-98.1*
COc1ccc2nc(-c3ccccc3)[nH]c2c1	-70.7*
NC(=S)N=Nc1c(O)n(Cc2ccc(Br)cc2)c2ccccc12	64.4
O=C(Nc1ccc(N2CCCCC2)cc1)c1ccc(F)cc1	-79.7*
O=C(Nc1nc2cc3c(cc2s1)OCO3)c1ccco1	79.8
COc1ccc(CCn2c(=N)c(C(=O)NCc3ccco3)cc3c(=O)n4ccccc4nc32)cc1	-72.8*
CCOC(=O)c1c(C)oc2c(F)c(F)c(F)c(F)c2c1=O	-85.3*
CCc1ccc(NC(=O)COc2ccc(F)cc2C(=O)c2cnn(-c3ccccc3)c2)cc1	-130.1*
O=C(Nc1ccc(Cl)c(Cl)c1)Nc1nccs1	-63.8*
COc1ccc(C(=O)c2oc3ccc(OC)cc3c2N)cc1	-166.5*
CCn1c(O)c(/C=C2\C=Nc3ccccc32)sc1=O	-244.7*
CCCNC(=S)Nc1ccc(Nc2ccccc2)cc1	-86.7*
CN(C)CCCN(C(=O)c1ccc(C(=O)c2ccccc2)cc1)c1nc2cc3c(cc2s1)OCO3	60.6
CCOC(=O)c1ccc(NC(=O)Nc2ccccn2)cc1	-90.0*
SMILES	aSyn UTR act
CCOc1c(Br)cc(CNc2ccc3c(c2)OCCO3)cc1OC	96.8
CC1CCc2c(sc(NC(=O)C3CCCO3)c2C#N)C1 (stereo unspecified)	-114.4*
Cc1nc(NCCc2ccc(S(N)(=O)=O)cc2)c2c3c(sc2n1)CCC3	-116.3*
FC(F)(F)c1ccc(NC(=S)NC2CCCCC2)cc1	-78.2*
Cc1ccc(C)c(-c2csc(Nc3ncccn3)n2)c1	-66.3*
Cc1ccccc1NC(=O)c1nnn(-c2ccc3c(c2)OCCO3)c1N	-135.4*
CCOc1ccc(C2CC(c3ccc(CC)cc3)Nc3nc(N)nn32)cc1 (stereo unspecified)	-64.7*
Cc1cccc(-n2c(SCC(=O)Nc3ncc(Cl)cc3Cl)nc3ccccc32)c1	58.4
CC(C)(C)c1csc(NC(=O)Nc2ccccc2)n1	-140.9*
Cc1ccc2c(CC(=O)Nc3sccc3C(N)=O)coc2c1	-183.1*
Nc1c(-c2ccc(Cl)cc2)cnn1-c1cccc([N+](=O)[O-])c1	-133.8*
Cc1ccc(NC(=O)O/N=C/c2c(C)nn(C(C)(C)C)c2C)cc1Cl	76.9
C=CCn1cccc(C(=O)Nc2ccc(OC)cc2)c1=O	-96.6*
O=C(c1ccc(-c2nnc(-c3ccccc3)o2)cc1)N1CCCCCC1	-67.7*
Nc1ccccc1C#Cc1ccccc1	-162.2*
CCc1ccc(NC(=O)CSc2nnnn2C)cc1	-131.8*
Cc1cc(C(=O)COC(=O)c2ccc(Br)o2)c(C)n1Cc1ccco1	-115.6*
C/C(=N\Nc1nccnc1Cl)c1ccc(F)cc1	-104.3*
Cc1cc2[nH]c3ccccc3c2c(C)n1	-85.1*
Cc1nc(NC(=O)C23CC4CC(CC(C4)C2)C3)sc1Cc1ccc2c(c1)OCO2	-183.7*
CC1CCc2nc(NC(=O)c3ccco3)sc2C1 (stereo unspecified)	88.1
Nc1nonc1-n1nnc(C(=O)N/N=C/c2ccc(OCc3cccc(Cl)c3)cc2)c1CN1CCCCC1	-135.7*
Cc1ccc(/C=C/C(=O)c2ccc(N3CCOCC3)cc2)s1	-133.2*
CN(C)c1ccc(/C=N/NC(=O)c2ccc3c(c2)OCO3)cc1	-103.6*
COc1ccc(-c2cn3cccc(C)c3n2)cc1F	-149.1*
SMILES	aSyn UTR act
Cc1nn2c3c(cnc2c1-c1ccccc1)C(=O)CCC3	-89.6*
Cc1ccc(C2(C)NC(=O)N(CC(=O)Nc3nc(-c4ccccn4)cs3)C2=O)cc1 (stereo unspecified)	80.1
CC(C)c1ccc(NC(=O)c2ccccc2NC(=O)C2CCCCC2C(=O)O)cc1 (stereo unspecified)	-120.9*
Cc1cc(=O)oc2cc(NC(=O)c3cccc(S(=O)(=O)N(C)C)c3)ccc12	-111.5*
OC(COc1ccc2cc(Br)ccc2c1)CN1CCCC1 (stereo unspecified)	-96.8*
CCc1noc(C)c1C(=O)Nc1nc(-c2cccs2)cs1	-66.0*

Screening results deposited in PubChem BioAssay by Broad Institute.
